# Source: PubChem BioAssay (NCATS)
# Inconclusive results are not listed. Values without a mark were called inactive. Calls follow the shape of the dose curve; as a rule, active = well fitted inhibition curve with a large enough effect; inconclusive = small, poorly fitted or top-dose-only effect; inactive = flat fitted curve, though single readings scatter.
# Biological target: Aldehyde dehydrogenase, mitochondrial (Homo sapiens) (UniProt P05091)
# Test: qHTS for Inhibitors of the Aldehyde Dehydrogenase Family (ALDH2) Primary screen (AID 2061308);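 also: plate controls were vehicle for no effect and reference inhibitor for full effect; nearly all actives have a fitted effect of over 55% in size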
# Settings: ALDH2 enzyme inhibition qHTS, 1536-well; series mostly up to 56 µM; activity change, negative = inhibition: at the top concentration
row,Compound,"activity change, negative = inhibition"
1,C/C(=C\c1ccc(F)cc1)C1Nc2cccc3cccc(c23)N1,-15.2%
2,CC(=O)NC(c1cc(Cl)c2ccccc2c1O)C1CC1 (configuration not stated),-17.3%
3,COc1ccc2nc(-c3cccc(NC(C)=O)c3)sc2c1,18.5%
4,NC(Cc1c[nH]c2ccc(O)cc12)C(=O)O (configuration not stated),-4.33%
5,CCC(=O)NC(c1cc(Cl)c2ccccc2c1O)C1CC1 (configuration not stated),-25.3%
6,CC(C)(C)OC(=O)N1CCN(c2ccc(NCc3ccc(-c4cc(C(F)(F)F)cc(C(F)(F)F)c4)o3)cc2)CC1,-21.6%
7,O=C(Nc1cncc(-c2ccncc2)c1)c1cccs1,-7.32%
8,COc1ccc(C2Nc3ccccc3C(=O)N2Cc2ccccc2)cc1OCc1ccc(NC(C)=O)cc1 (configuration not stated),-18.7%
9,COc1ccc(-c2nc(-c3ccc(C(=O)O)cc3)no2)cc1,13%
10,COc1cc(NS(=O)(=O)c2ccc(C)cc2)c2ncccc2c1,-22.6%
11,Cc1ccc(Nc2c(F)cccc2Cl)c(CC(=O)O)c1,-11.5%
12,Cc1ccc(C2Nc3cccc4cccc(c34)N2)cc1,-11%
13,CC(=O)Nc1sc2c(c1-c1ccc(N[S+](C)(=O)[O-])cc1)CCNC2,-27.9%
14,COc1ccccc1-c1nc(-c2cccc(C(=O)O)c2)no1,6.14%
15,COc1ccc(C(=O)OC2C3C=COC(OC4OC(CO)C(O)C(O)C4O)C3C3(CO)OC23)cc1OC (configuration not stated),-6.05% [at 28 µM]
16,N#Cc1ccc(-c2nc3ccccc3s2)cc1,11.6%
17,N#Cc1ccc(S(=O)(=O)Nc2cnccc2C(=O)Nc2nc(-c3ccccc3)cs2)cc1,9.86%
18,CCOc1ccc(CCNC(C)=O)cc1OCC,-14.2%
19,O=C(O)c1cccc(-c2noc(-c3ccc(C(F)(F)F)cc3)n2)c1,12.1%
20,Cc1ccnc(NC(=S)N2CCC(c3cccc(C(F)(F)F)c3)CC2)c1,-7.45%
21,CN(C(=O)OC(C)(C)C)c1ccc(-c2nc3ccccc3s2)cc1,-1.52%
22,CCCCN(C)C(=O)Cn1nc(-c2ccc(C(C)=O)cc2)ccc1=O,18.8%
